Common to all, as to test: NCI-60 one-dose screen, 48 h (100 = growth as untreated, 0 = no growth, -100 = all killed)
What all share (conditions): 10 µM unless noted

In test [1] the test system is SK-MEL-2 melanoma.
For test [2], the system named is EKVX NSCLC.
Test [3] relates to SN12C renal.
Test [4] has as its system UO-31 renal.
Test [5] has as its system TK-10 renal.
Test [6] relates to ACHN renal.
The test system of test [7] is CAKI-1 renal.
In test [8] the test system is A498 renal.
Test [9] relates to CCRF-CEM leukemia.
Test [10] deals with MOLT-4 leukemia.

These results are taken from PubChem BioAssay (NCI).

Each structure is given as a SMILES string. Compounds without any hit were thinned out: in the full panel of roughly 83,000, 20% have a hit.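 Cells were grown in 96-well plates and exposed to the test compound at a single concentration for 48 hours; results are reported as percent growth, with values below 10 considered active.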 Unmarked numbers belong to inactive results. Activity calls are given as the source filed them.

As to `COc1ccc(NC(=O)Cn2c(O)c(N=Nc3ccc(S(N)(=O)=O)cc3)c3ccccc32)cc1`, the growth was 50.6% in test [1]; 62% in test [2]; 60% in test [3]; 84.1% in test [4]; 75.9% in [5]; 35.2% in [6]. Besides, the growth in test [7] is 27.4%; in [8], 103%; in [9], 85.3%; in test [10], 73.6%.
Turning to `CCN(CC)C(=O)N/C(N)=N/c1nc2ccccc2s1`, the growth in test [1] was 65.5%; in test [2] it was 15.3%; in test [3], 50.1%; in test [4], 37.7%; in test [5] it was 53.7%; in test [6], 50.7%. Further, the growth in test [7] is 36.6%; in test [8], 55.6%; in test [9] it was 41.9%; in [10] it was -4.3% (active).
Take `COc1ccc(-c2ccnc(SCc3cc4ccccc4[nH]c3=O)n2)cc1`: the growth was 67.2% in test [1]; 69.8% in test [2]; 49.1% in [3]; 68.4% in [4]; 85.2% in test [5]; 74.4% in test [6]. Further, the growth in test [7] was 55.1%; in [8], 93.2%; in [9], 48.1%; in [10] it was 11.1%.
`NC(=S)Nc1cccc(NC(N)=S)c1`: the growth was 112% in test [1]; 101% in [2]; 81.9% in [3]; 70% in [4]; 107% in test [5]; 96.3% in test [6]. Further, the growth in [7] was 79.7%; in test [8], 101%; in test [9], 96.4%; in test [10], 89.7%.
For `CN(C)c1nc(NCCNS(=O)(=O)c2ccc(C3=Nc4c(N)nc(N)nc4NC(c4ccccc4)C3)cc2)nc(Nc2ccc(F)cc2)n1` (centres undefined), the growth in test [1] is 68.6%; in [2], 51.4%; in [3] it was 37.8%; in test [4], 69%; in [5], 65%; in [6], 76.3%. Besides, the growth in test [7] was 61.2%; in [8], 57.3%; in [9], 22.2%; in test [10] it was 2.62% (active).
Consider `Cc1ccc(C(=O)CSc2nc3ccc(C)cc3c(=O)n2-c2ccc(F)cc2)cc1`, for which the growth in [1] is 116%; in test [2], 62.8%; in [4], 43.8%; in test [5], 56.3%; in test [6], 19.3%; in test [7], 53%. Also, the growth in test [8] is 19.6%; in [9], 88%; in test [10] it was 93.2%.
In the case of `Cc1cc2nc3c([nH]c2cc1C)c1ccc(=O)cc1n3CCN(C)C`, the growth is 73.4% in test [1]; 76.7% in [2]; 37.7% in test [3]; 12.5% in test [4]; 105% in test [5]; 20.4% in [6]. Besides, the values for the growth in [7], in [8] and in [10] were 19.9%, 111% and 5.98% (active), respectively.
As for `COc1ccc(C2(SCCNCc3cc(N(C)C)ccn3)c3ccccc3C=Cc3ccccc32)cc1`, the growth was -34.9% (active) in test [1]; 15.8% in test [2]; 33.7% in [4]; 50.3% in [5]; 37.7% in [6]; 26.5% in test [7]. The growth was 65.9% in [8], 8.49% (active) in [9] and 8.17% (active) in test [10].
Turning to `N/C(=N\c1nc2ccccc2s1)NC(=O)Nc1c(Cl)cccc1Cl`, the growth in test [1] is 6% (active); in test [2], 37.6%; in test [3], 30.4%; in test [4], 47.6%; in test [5], 93.8%; in [6] it was 48.1%. Also, the growth is 32% in test [7], 94.3% in test [8], 30% in test [9] and 30% in test [10].
For the compound `CCCSc1nc(NCCc2c[nH]c3ccccc23)c(C#N)c(-c2ccc(F)cc2)n1`, the growth was 92% in test [1]; 50.8% in test [2]; 68.7% in [4]; 91.6% in [5]; 59.2% in [6]; 52.3% in test [7]. For the same compound, the values for the growth in test [8], in [9] and in test [10] were 96.8%, 33.6% and 42.5%, respectively.
For `CN(C)c1ccnc(NCCCSC(c2ccccc2)(c2ccccc2)c2ccccc2)c1`, the growth in test [1] is 43%; in test [2], 35.5%; in test [4], 28.9%; in [5] it was 74.4%; in test [6], 53.3%; in test [7], 30.8%. Also, the growth was 89.6% in test [8], -26.3% (active) in test [9] and -8.29% (active) in [10].
On to `COc1cc2c3c(n(CCCN4CCC[C@@H]4CO)c(=O)c2cc1OC)-c1cc2c(cc1C3=O)OCO2`, for which the growth in test [1] was 120%; in test [2], -70.6% (active); in test [3], -91.7% (active); in [4] it was -92.5% (active); in test [5] it was 91.4%; in [6], -100% (active). For the same compound, the growth in test [7] is -94.6% (active); in test [8], 93.8%; in test [9] it was 6.04% (active); in test [10], 5.36% (active).
Take `Cc1cc2nc3c4ccccc4n(CC4=NCCN4)c3nc2cc1C`: the growth was 66.7% in test [1]; 60.4% in test [2]; -6.68% (active) in test [3]; -95.2% (active) in test [4]; 64.4% in [5]; -100% (active) in test [6]. Also, the growth in test [7] was -70% (active); in [8], 63.8%; in test [10], -19.4% (active).
